{"source": "PubChem BioAssay AID1259343", "about": "(VanderVen Lab, College of Veterinary Medicine, Cornell …, 2017)", "note": "Screen size: about 6,200 compounds; about 2,900 (47%) were called active. Cut-off read from the data, not from the text of the source: active = inhibition above about 50%; inactive = the rest. So high a share suggests a set chosen from earlier hits. Some of the results follow.", "data": [{"test": "Mycobacterium tuberculosis growth inhibition, primary screen (AID 1259343)", "conditions": "inhibition: at 10 µM, active compounds read high; outcome: 10 uM", "values": [{"smiles": "CC(Nc1nc(-c2cccs2)nc2cc(Cl)ccc12)c1ccccc1", "note": "(stereo unspecified)", "inhibition": "3.37% (inactive)"}, {"smiles": "CC(Nc1ccc(OCC(F)(F)F)cc1)C(=O)Nc1ccc(Cl)cn1", "note": "(stereo unspecified)", "inhibition": "97% (active)"}, {"smiles": "Cc1nn(-c2ccccc2)c(Cl)c1C(=O)Nc1cccc(C(F)(F)F)c1", "inhibition": "38.3% (inactive)"}, {"smiles": "Cc1cnc(NC(=O)c2cccc(OC(F)F)c2)s1", "inhibition": "-11.7% (inactive)"}, {"smiles": "Cc1ccc(C(=O)c2ccc(CC(=O)O)n2C)cc1", "inhibition": "52.8% (active)"}, {"smiles": "Cc1cccc(NC(=O)C2CCN(c3c(F)cc(C#N)cc3F)CC2)n1", "inhibition": "72.7% (active)"}, {"smiles": "CC(C)c1ccc(C#N)c(SC2CC(=O)N(c3ccc(Br)cc3)C2=O)n1", "note": "(stereo unspecified)", "inhibition": "10.7% (inactive)"}, {"smiles": "CCc1c(C)nc(-n2nc(C)cc2NC(=O)Cc2cccc3ccccc23)[nH]c1=O", "inhibition": "98.5% (active)"}, {"smiles": "Cc1nccc(-c2ccc(NC(=O)/C=C/c3csc(C)n3)cc2)n1", "inhibition": "86.2% (active)"}, {"smiles": "COc1ccc(C=C2SC(=S)NC2=O)cc1F", "inhibition": "86.7% (active)"}, {"smiles": "CC(C)c1cc(=O)[nH]c(-n2nc(-c3cccs3)cc2NC(=O)CCc2ccccc2)n1", "inhibition": "19.2% (inactive)"}, {"smiles": "CCCCn1c(=O)[nH]c(=O)c2c1nc(COC(=O)C1CC1)n2C", "inhibition": "12.4% (inactive)"}, {"smiles": "COc1ccc(CC(=O)Nc2cc(-c3cccs3)nn2-c2nc(C)cc(=O)[nH]2)cc1", "inhibition": "99.4% (active)"}, {"smiles": "COc1cc(S(=O)(=O)N2CCN(c3ccccc3C)CC2)ccc1Cl", "inhibition": "12.3% (inactive)"}, {"smiles": "CC(C)NC(=S)NN=Cc1c(F)c(F)c(F)c(F)c1F", "inhibition": "82.9% (active)"}, {"smiles": "NC(=O)c1ccc(CN2CCCc3cc(F)cc(F)c32)cc1", "inhibition": "17.5% (inactive)"}, {"smiles": "O=C(CCl)Nc1ccc(Oc2ccc(Br)cc2)cc1", "inhibition": "18.2% (inactive)"}, {"smiles": "CCOc1ccc(-c2ccnc(N3CCN(C(=O)C(=O)OC)CC3)n2)cc1", "inhibition": "53.2% (active)"}, {"smiles": "CCOc1ccc2c(c1)C=C(C(=O)NCc1ccco1)CO2", "inhibition": "-9.65% (inactive)"}, {"smiles": "CN(Cc1cccc(C#N)c1)C(=O)c1cc2c(s1)CCCCCC2", "inhibition": "30.1% (inactive)"}, {"smiles": "O=C(COC(=O)c1n[nH]c(=O)c2ccccc12)Nc1ccc2c(c1)CCC2", "inhibition": "37.8% (inactive)"}, {"smiles": "O=C1CC(=O)N2C(c3ccccc3)=CSC2(OCCS)N1", "note": "(stereo unspecified)", "inhibition": "-5.38% (inactive)"}, {"smiles": "N#Cc1c(-c2ccc(Br)cc2)csc1N1CCCCC1", "inhibition": "38.9% (inactive)"}, {"smiles": "c1ccc(CCCc2nc(-c3ccccn3)no2)cc1", "inhibition": "30.6% (inactive)"}, {"smiles": "CCn1nc(NC(C)=O)c2cc3ccc(C)cc3nc21", "inhibition": "-33.9% (inactive)"}, {"smiles": "CC(=NNC(=S)NC(C)C)c1ccc2c(c1)OCCO2", "inhibition": "88.1% (active)"}, {"smiles": "O=C(NC(=S)NCCc1ccccc1)C1CCCCC1", "inhibition": "68.9% (active)"}, {"smiles": "Cc1ccc(S(=O)(=O)N=[N+]([O-])C2([N+](=O)[O-])COC(C)OC2)cc1", "note": "(stereo unspecified)", "inhibition": "102% (active)"}, {"smiles": "Cc1cccc(C)c1-n1nnnc1SC(C)C(=O)NC(=O)NC1CCCCC1", "note": "(stereo unspecified)", "inhibition": "81.5% (active)"}, {"smiles": "Cc1cc(NC(=O)c2ccccc2C)n(-c2nc3c(c(=O)[nH]2)CCC3)n1", "inhibition": "100% (active)"}, {"smiles": "O[C@@H]1CNCC[C@H]1CNCc1cccc(Oc2cccc(C(F)(F)F)c2)c1", "inhibition": "9.4% (inactive)"}, {"smiles": "COc1ccc(N2C(=O)C3N=NN(Cc4ccccc4C)C3C2=O)cc1Cl", "note": "(stereo unspecified)", "inhibition": "-10.3% (inactive)"}, {"smiles": "NC(Cc1ccc(C(F)(F)F)cc1)c1csc(Nc2cnccn2)n1", "note": "(stereo unspecified)", "inhibition": "53% (active)"}, {"smiles": "Cc1ccc(-n2nc3c(c2NC(=O)/C=C\\c2ccccc2)CSC3)cc1", "inhibition": "84% (active)"}, {"smiles": "COc1cc(NC(=O)c2ccc3c(c2)NC(=O)CS3)cc(OC)c1", "inhibition": "62.6% (active)"}, {"smiles": "FCCCN1CCc2onc(-c3ccc(-c4ccccc4)cc3)c2C1", "inhibition": "38.4% (inactive)"}, {"smiles": "CCc1cc2c(=O)n(NC(=O)c3cccc(C)n3)cnc2s1", "inhibition": "99.6% (active)"}, {"smiles": "Cc1cc(NC(=O)CSc2nc3ccccc3c(=O)n2C2CCCC(C)C2C)on1", "note": "(stereo unspecified)", "inhibition": "9.06% (inactive)"}, {"smiles": "CCCCn1nc(C)c(C(=O)NCc2ccc(Cl)s2)c1Cl", "inhibition": "-14.6% (inactive)"}, {"smiles": "CN(Cc1cccc(C(F)(F)F)c1)C(=O)c1cn(Cc2ccccc2Cl)nn1", "inhibition": "20.9% (inactive)"}, {"smiles": "O=[N+]([O-])c1cnc(Nc2ccc(Cl)cc2)c([N+](=O)[O-])c1", "inhibition": "58.3% (active)"}, {"smiles": "CCCc1cc(=O)[nH]c(-n2nc(C)cc2NC(=O)c2cccc(OC)c2)n1", "inhibition": "99.8% (active)"}, {"smiles": "CCCCN(C)C(=O)c1ccc(Nc2nc(C(N)COCc3ccccc3)cs2)nc1", "note": "(stereo unspecified)", "inhibition": "64.2% (active)"}, {"smiles": "CCOc1ccc(C2C(c3nc4ccccc4s3)=C(O)C(=O)N2c2cc(C)on2)cc1OC", "note": "(stereo unspecified)", "inhibition": "46.5% (inactive)"}, {"smiles": "CCCCCNc1ncnc2sc3c(c12)CCCC3", "inhibition": "-24.3% (inactive)"}, {"smiles": "O=C(O)C1Nc2c(Cl)cc(Cl)cc2C2C=CCC12", "note": "(stereo unspecified)", "inhibition": "101% (active)"}, {"smiles": "Cc1cc(=O)[nH]c(-n2nc(C)cc2NC(=O)c2cccc(C(F)(F)F)c2)n1", "inhibition": "102% (active)"}, {"smiles": "Cc1ccc(-c2c(C)nn3c(NCC(C)C)cc(C)nc23)cc1", "inhibition": "47.5% (inactive)"}, {"smiles": "CN[C@@H]1C[C@@H](c2ccc(Cl)c(Cl)c2)c2ccccc21", "inhibition": "48% (inactive)"}, {"smiles": "O=C1NC(=NC2CCCC2)SC1=Cc1cc2c(cc1Br)OCO2", "inhibition": "63.1% (active)"}, {"smiles": "CN(C1CCCCC1)S(=O)(=O)c1ccc(Br)cc1Cl", "inhibition": "-4.67% (inactive)"}, {"smiles": "CCOCCSc1nnc(C)c2cnn(-c3ccc(C)c(C)c3)c12", "inhibition": "51.4% (active)"}, {"smiles": "CNC(=S)NN=C(C)c1ccc(Cl)s1", "inhibition": "47.3% (inactive)"}, {"smiles": "Cc1nc(-c2ccc(Oc3ccc(C(F)(F)F)cn3)cc2)no1", "inhibition": "89.7% (active)"}, {"smiles": "CC(NCc1nnc(-c2cccc(Br)c2)o1)c1cccc(F)c1", "note": "(stereo unspecified)", "inhibition": "-7.48% (inactive)"}, {"smiles": "COCCNc1c2c(nc3c(-c4ccccc4)c(C)nn13)CCCC2", "inhibition": "25.2% (inactive)"}, {"smiles": "O=C(Cc1ccc2c(c1)CCC2)NCCc1ccc2c(c1)OCCO2", "inhibition": "37.8% (inactive)"}, {"smiles": "Cc1sc(NC(=O)c2ccc3c(c2)CC(C)N3S(C)(=O)=O)nc1-c1ccc(F)cc1", "note": "(stereo unspecified)", "inhibition": "44.9% (inactive)"}, {"smiles": "CCCNc1ncnc2c1c(-c1ccccc1)cn2-c1ccccc1", "inhibition": "95.8% (active)"}, {"smiles": "N#CSc1ccc(N)c(Cl)c1", "inhibition": "94.6% (active)"}, {"smiles": "CC(C)=CCCC(C)=CC=NNc1ccc([N+](=O)[O-])cc1", "inhibition": "62% (active)"}, {"smiles": "Cc1cc(C)cc(C(=O)Nc2cc(C)nn2-c2nc(C)cc(=O)[nH]2)c1", "inhibition": "100% (active)"}, {"smiles": "OC1(C2(O)CC(c3ccccc3)NO2)CCCCC1", "note": "(stereo unspecified)", "inhibition": "27.1% (inactive)"}, {"smiles": "C=C1C2CC[C@@]3(C)[C@H](c4ccoc4)OC(=O)C[C@]13O[C@H]1CC(O)C(C)(C)C(CC(=O)OC)[C@@]21C", "note": "(stereo partly specified)", "inhibition": "79.9% (active)"}, {"smiles": "O=C(Nc1ccc(Oc2ccccc2F)cc1)C1CCN(C(=O)CCc2ccccc2)CC1", "inhibition": "90.6% (active)"}, {"smiles": "CC(C)Oc1ccc2c(=O)cc(-c3ccccc3)oc2c1", "inhibition": "58.7% (active)"}, {"smiles": "Cc1ccc(CN2CCC(C(=O)Nc3ccc(Oc4cccnc4)cc3)CC2)o1", "inhibition": "61.8% (active)"}, {"smiles": "O=S(=O)(Nc1ccc(Cl)c(Cl)c1)c1cccs1", "inhibition": "20.9% (inactive)"}, {"smiles": "CC(C)CNC(=O)c1cn(Cc2ccc(F)cc2)nc1OCc1ccc(F)cc1", "inhibition": "13.6% (inactive)"}, {"smiles": "Cc1nnc(SCc2ccc(C(=O)NCc3ccncc3)cc2)n1-c1ccc(F)cc1", "inhibition": "-8.13% (inactive)"}, {"smiles": "Cc1ccc(CNS(=O)(=O)Cc2ccc(F)cc2)cc1F", "inhibition": "29.8% (inactive)"}, {"smiles": "COCCCNc1ncnc2c1c(-c1ccccc1)cn2-c1ccc(OC)cc1", "inhibition": "91.3% (active)"}, {"smiles": "COc1cc2c(=O)[nH]c(-c3ccccn3)nc2cc1OC(F)F", "inhibition": "43.2% (inactive)"}, {"smiles": "O=C(NCCC1CC2CCC1C2)c1ccc(N2CCOCC2)nc1", "note": "(stereo unspecified)", "inhibition": "5.89% (inactive)"}, {"smiles": "c1ccc2c(c1)oc1c(NCC3CCCCC3)ncnc12", "inhibition": "23.3% (inactive)"}, {"smiles": "COc1cccc2c1OCCCN(Cc1nc(Cc3ccccc3Cl)no1)C2", "inhibition": "14.3% (inactive)"}, {"smiles": "Cc1cc(NC(=O)C2CC2)sc1C(=O)n1ccnc1", "inhibition": "48.7% (inactive)"}, {"smiles": "CN(Cc1ccc(F)cc1F)C(=O)NCc1ccccc1", "inhibition": "93% (active)"}, {"smiles": "COc1cccc(-c2cnnc(NCc3ccccc3OC)n2)c1", "inhibition": "21.6% (inactive)"}, {"smiles": "COc1cccc(F)c1OCc1nc(CC2CC2)no1", "inhibition": "-44.2% (inactive)"}, {"smiles": "CCc1cc(=O)[nH]c(-n2nc(C)cc2NC(=O)/C=C/c2ccc3c(c2)OCO3)n1", "inhibition": "100% (active)"}, {"smiles": "CCc1ccc(CNC(=O)c2cc(C)sc2C)s1", "inhibition": "54.8% (active)"}, {"smiles": "CCCc1cc(=O)[nH]c(-n2nc(C)cc2NC(=O)c2ccc(Br)cc2)n1", "inhibition": "99.8% (active)"}, {"smiles": "C=CCN1C(=O)NC(=O)/C(=C/c2ccc(OCc3ccccc3F)cc2)C1=O", "inhibition": "37.1% (inactive)"}, {"smiles": "CCCc1cc(=O)[nH]c(-n2nc(C)cc2C)n1", "inhibition": "6.1% (inactive)"}, {"smiles": "O=C(NNC(=O)c1cc(-c2ccccc2)no1)c1ccco1", "inhibition": "96% (active)"}, {"smiles": "CS(=O)(=O)c1nc(-c2cccs2)cc(C(F)(F)F)n1", "inhibition": "101% (active)"}, {"smiles": "c1nc(Nc2ccc3c(c2)OCCO3)c2c3c(sc2n1)CCCC3", "inhibition": "-26.9% (inactive)"}, {"smiles": "O=C(CSCCO)Nc1ccc(Cl)c(Br)c1", "inhibition": "93.2% (active)"}, {"smiles": "CCOc1ccc(Cn2c(=O)oc3ccccc32)cc1", "inhibition": "68.1% (active)"}, {"smiles": "COc1ccc2c(c1)CC(C(=O)N(C)Cc1ccco1)CO2", "note": "(stereo unspecified)", "inhibition": "-34.5% (inactive)"}, {"smiles": "NC1=NC(c2ccc(-c3ccccc3)cc2)n2c(nc3ccccc32)N1", "note": "(stereo unspecified)", "inhibition": "26.9% (inactive)"}, {"smiles": "COc1ccc(OCCCCOc2ccccc2[N+](=O)[O-])cc1", "inhibition": "76.2% (active)"}, {"smiles": "COc1ccc(NC(C)c2nc(C)no2)cc1Cl", "note": "(stereo unspecified)", "inhibition": "57.6% (active)"}, {"smiles": "O=C(O)CCN(CCc1ccccc1)c1nc(-c2ccc(Cl)cc2)nc2ccccc12", "inhibition": "24.8% (inactive)"}, {"smiles": "COC(=O)c1ccc(-c2noc(CN(C)Cc3cccc(-n4cccn4)c3)n2)cc1", "inhibition": "50.6% (active)"}, {"smiles": "Clc1ccc(Cn2ccnc2CNc2ccccc2)c(Cl)c1", "inhibition": "28.2% (inactive)"}, {"smiles": "O=[N+]([O-])c1ccc(NN=C2C3CC4CC2CC(O)(C4)C3)c([N+](=O)[O-])c1", "inhibition": "25.5% (inactive)"}, {"smiles": "COc1ccc(CNS(=O)(=O)c2ccc3c(c2)CCCC3)cc1", "inhibition": "-18% (inactive)"}, {"smiles": "Cc1csc(C(C)NCc2ccc(OCC(C)C)cc2)n1", "note": "(stereo unspecified)", "inhibition": "51.6% (active)"}, {"smiles": "CN(Cc1cccc(Cl)c1)C(=O)NCc1cc(F)cc(F)c1", "inhibition": "72.5% (active)"}, {"smiles": "O=C(NCc1ccccc1)c1ccc(C(F)(F)F)cc1", "inhibition": "20.5% (inactive)"}, {"smiles": "Cc1ccc(OCCCCNC(=O)c2ccc(Br)o2)cc1", "inhibition": "92.2% (active)"}, {"smiles": "CN(Cc1cc(Br)ccc1F)C(=O)NCc1ccco1", "inhibition": "-23.8% (inactive)"}, {"smiles": "Cc1c(NC(=S)NC(=O)c2ccc(Br)o2)c(=O)n(-c2ccccc2)n1C", "inhibition": "-13.3% (inactive)"}, {"smiles": "Cc1ccc(OCC(=O)NC2CCCC(C)C2C)cc1", "note": "(stereo unspecified)", "inhibition": "60% (active)"}]}]}
